Assay results: article PMC11062922 (Nature Chemical Biology, 2023)
Like-named read-outs stand apart in the source and are kept apart here.

Experiments:
Parameters in all cases: species or system human, MV4-11 + K-562 + COLO205 + SK-N-BE2 + OVCAR-8
[1] = tested on: AKT1; settings: read-out: apparent Kd, n = 1
[2] = tested on: CDK17; settings: read-out: apparent Kd, n = 1
[3] = tested on: T1, DJA1; settings: read-out: apparent Kd, n = 1
T1 construct: gene DNAJA1

[4] = tested on: MAP2K1; settings: read-out: apparent Kd, n = 1
[5] = tested on: NQO1; settings: read-out: apparent Kd, n = 1
[6] = tested on: DDR2; settings: read-out: apparent Kd, n = 1
[7] = tested on: EPHB1; settings: read-out: apparent Kd; compound concentrations:100 nM and 1000 nM (sheet 'Samples'); n = 1
[8] = tested on: PDXK; settings: read-out: apparent Kd, n = 1
[9] = tested on: PIK3CD; settings: read-out: apparent Kd, n = 1
[10] = tested on: MAPKAPK2; settings: read-out: apparent Kd; compound concentrations:100 nM and 1000 nM (sheet 'Samples'); n = 1
[11] = tested on: TGFBR1; settings: read-out: apparent Kd; compound concentrations: 100 nM and 1000 nM (sheet 'Samples'), CATDS: 4.6246179171744603E-2; n = 1
[12] = tested on: FN3KRP; settings: read-out: apparent Kd, n = 1
[13] = tested on: PDGFRB; settings: read-out: apparent Kd, n = 1
[14] = tested on: FLT4; settings: read-out: apparent Kd, n = 1
[15] = tested on: GSK3A; settings: read-out: apparent Kd, compound concentrations: 100 nM and 1000 nM (sheet 'Samples'), n = 1
[16] = compound concentrations:100 nM and 1000 nM (sheet 'Samples')

Fc1cccc(COc2ccc(Nc3ncncc3C#Cc3ccccc3)cc2Cl)c1 [GW651576X]
potency estimated from few doses ([1]; compound concentrations: 100 nM and 1000 nM (sheet 'Samples'), CATDS: 4.6282631455897803E-2): 2130 nM | potency estimated from few doses ([2]; compound concentrations: 100 nM and 1000 nM (sheet 'Samples'), CATDS: 4.4959210496165199E-2): 2290 nM | potency estimated from few doses ([3]; compound concentrations: 100 nM and 1000 nM (sheet 'Samples'), CATDS: 6.6379654075199995E-2): 1040 nM | potency estimated from few doses ([4]; compound concentrations: 100 nM and 1000 nM (sheet 'Samples'), CATDS: 4.57330679966748E-2): 2200 nM | potency estimated from few doses ([5]; compound concentrations: 100 nM and 1000 nM (sheet 'Samples'), CATDS: 4.6647451225595299E-2): 2090 nM

NC(=O)c1cccnc1COc1cc(-c2ccc(N3CCOCC3)nc2)cc2ncccc12 [BI01125081]
potency estimated from few doses [6, 16]: 2240 nM | potency estimated from few doses [3, 16]: 1430 nM | potency estimated from few doses [7]: 738 nM | potency estimated from few doses [8, 16]: 1680 nM | potency estimated from few doses [9, 16]: 126 nM

Nc1c(C(=O)c2ccccc2)cnn1-c1ccc(F)cc1 [RO1151246-000]
potency estimated from few doses [1, 16]: 1460 nM | potency estimated from few doses [4, 16]: 1470 nM | potency estimated from few doses [10]: 665 nM

COc1ccc(-c2nn3ncccc3c2-c2ccnc(Nc3ccc4c(c3)OCCO4)n2)cc1 [GW827106X]
potency estimated from few doses ([6]; compound concentrations: 100 nM and 1000 nM (sheet 'Samples'), CATDS: 4.9498926543833199E-2): 1520 nM | potency estimated from few doses [11]: 1810 nM

Cc1ccc(C(=O)NC2CC2)cc1-c1ccc2[nH]ncc2c1 [GW820759X]
potency estimated from few doses ([12]; compound concentrations: 100 nM and 1000 nM (sheet 'Samples'), CATDS: 0.34838904093032003): 1060 nM

Cc1ccc(CC(=O)N2CCc3cc(-c4cn(C)c5ncnc(N)c45)ccc32)cc1 [GSK2634758A]
potency estimated from few doses ([3]; compound concentrations: 100 nM and 1000 nM (sheet 'Samples'), CATDS: 0.16738098836047199): 1400 nM | potency estimated from few doses ([12]; compound concentrations: 100 nM and 1000 nM (sheet 'Samples'), CATDS: 0.17784341210851801): 1240 nM | potency estimated from few doses ([8]; compound concentrations: 100 nM and 1000 nM (sheet 'Samples'), CATDS: 0.16794834883854801): 1390 nM

O=C1NC(=O)C(c2cccc(Cl)c2)=C1Nc1ccc(O)c(Cl)c1 [SB-409514]
potency estimated from few doses ([13]; compound concentrations: 100 nM and 1000 nM (sheet 'Samples'), CATDS: 0.33776588797305401): 1280 nM

CCS(=O)(=O)c1ccc(OC)c(Nc2ncc(-c3cccc(F)c3)o2)c1 [GW621970X_KCGS]
potency estimated from few doses [14, 16]: 574 nM | potency estimated from few doses [13, 16]: 1960 nM

Cc1[nH]nc2c1N=C(c1ccccc1Cl)c1cc([N+](=O)[O-])ccc1N2 [RO0274406-000]
potency estimated from few doses ([15]; CATDS: 0.10002413728449901): 504 nM | potency estimated from few doses ([8]; compound concentrations: 100 nM and 1000 nM (sheet 'Samples'), CATDS: 8.1891234484878103E-2): 832 nM

Fc1ccc(-c2ncn(C3CCNCC3)c2-c2ccnc(Oc3ccc4c(c3)OCO4)n2)cc1 [SB-250715]
potency estimated from few doses [1, 16]: 2330 nM | potency estimated from few doses [4, 16]: 1050 nM | potency estimated from few doses [10]: 4.25 nM | potency estimated from few doses [5, 16]: 1700 nM

Cl.Oc1ccc2ncnc(Nc3ccc(OCc4ccccc4)cc3)c2c1 [GI262866A]
potency estimated from few doses [12, 16]: 762 nM | potency estimated from few doses [8, 16]: 506 nM

Cn1cc(C2=C(c3ccccc3[N+](=O)[O-])C(=O)NC2=O)c2ccccc21 [RO0317753-000]
potency estimated from few doses ([12]; compound concentrations: 100 nM and 1000 nM (sheet 'Samples'), CATDS: 8.17359273490917E-2): 1130 nM | potency estimated from few doses ([15]; CATDS: 0.31381008714401198): 26.1 nM | potency estimated from few doses ([8]; compound concentrations: 100 nM and 1000 nM (sheet 'Samples'), CATDS: 8.6520417055061499E-2): 907 nM

COc1ccc(Nc2nccc(N3CCC(NC(=O)Nc4cccc(OC)c4)C3)n2)cc1 (stereo not drawn) [GSK1379742A]
potency estimated from few doses ([4]; compound concentrations: 100 nM and 1000 nM (sheet 'Samples'), CATDS: 0.105548477944527): 2400 nM | potency estimated from few doses ([5]; compound concentrations: 100 nM and 1000 nM (sheet 'Samples'), CATDS: 0.15295412535869199): 1120 nM

Cn1cc(C2=C(c3cccc([N+](=O)[O-])c3)C(=O)NC2=O)c2ccccc21 [RO0317474-000]
potency estimated from few doses ([12]; compound concentrations: 100 nM and 1000 nM (sheet 'Samples'), CATDS: 0.16649901321048899): 1070 nM | potency estimated from few doses ([8]; compound concentrations: 100 nM and 1000 nM (sheet 'Samples'), CATDS: 0.221818886522231): 628 nM

COc1cc(N2CCN(C(C)C)CC2)ccc1Nc1nc(Nc2cccc(F)c2C(=O)O)c2cc[nH]c2n1 [GSK1819799A]
potency estimated from few doses ([1]; compound concentrations: 100 nM and 1000 nM (sheet 'Samples'), CATDS: 4.312239107291E-2): 1940 nM | potency estimated from few doses ([2]; compound concentrations: 100 nM and 1000 nM (sheet 'Samples'), CATDS: 4.1653075396407099E-2): 2170 nM | potency estimated from few doses ([3]; compound concentrations: 100 nM and 1000 nM (sheet 'Samples'), CATDS: 4.1353934999492699E-2): 2220 nM | potency estimated from few doses ([4]; compound concentrations: 100 nM and 1000 nM (sheet 'Samples'), CATDS: 4.3561445001152499E-2): 1870 nM

COc1ccc(C2=C(c3cn(C)c4ccccc34)C(=O)NC2=O)cc1OC [RO3206363-000]
potency estimated from few doses ([1]; compound concentrations: 100 nM and 1000 nM (sheet 'Samples'), CATDS: 7.5592220710657507E-2): 180 nM | potency estimated from few doses ([3]; compound concentrations: 100 nM and 1000 nM (sheet 'Samples'), CATDS: 3.2513241063347201E-2): 1710 nM | potency estimated from few doses ([14]; compound concentrations: 100 nM and 1000 nM (sheet 'Samples'), CATDS: 3.2229986541726797E-2): 1770 nM | potency estimated from few doses ([15]; CATDS: 4.8098017287816999E-2): 503 nM | potency estimated from few doses ([9]; compound concentrations: 100 nM and 1000 nM (sheet 'Samples'), CATDS: 0.47573299908292999): 9.3 nM

Cl.Fc1cccc(COc2ccc(Nc3ncnc4cc(-c5ccc[nH]5)sc34)cc2Cl)c1 [GW693881A]
potency estimated from few doses ([12]; compound concentrations: 100 nM and 1000 nM (sheet 'Samples'), CATDS: 0.20216809637719099): 791 nM

Cn1cc(C2=C(c3cn(CCCN/C(N)=N/[N+](=O)[O-])c4ccccc34)C(=O)NC2=O)c2ccccc21 [RO0318161-000]
potency estimated from few doses ([15]; CATDS: 0.30578210093767899): 1280 nM | potency estimated from few doses ([8]; compound concentrations: 100 nM and 1000 nM (sheet 'Samples'), CATDS: 0.37249947882966999): 866 nM

COc1ccccc1C(=O)c1cnc(NC2CCN(S(C)(=O)=O)CC2)nc1N [RO4514610-000]
potency estimated from few doses [2, 16]: 732 nM

CC(=O)Nc1ccc2c(C3=C(c4cn(C)c5ccccc45)C(=O)NC3=O)cn(C)c2c1 [RO0317596-000]
potency estimated from few doses ([12]; compound concentrations: 100 nM and 1000 nM (sheet 'Samples'), CATDS: 0.121909442798699): 1250 nM | potency estimated from few doses ([15]; CATDS: 0.16934615909466): 626 nM | potency estimated from few doses ([8]; compound concentrations: 100 nM and 1000 nM (sheet 'Samples'), CATDS: 0.18147743783192199): 554 nM

Cc1ccc(NC(=O)Nc2ccccc2)cc1-c1ccc(C(=O)Nc2ccncc2)cc1 [GSK1398471A]
potency estimated from few doses ([13]; compound concentrations: 100 nM and 1000 nM (sheet 'Samples'), CATDS: 0.100538994858546): 1940 nM

COc1cc(F)c(F)c(F)c1C(=O)c1cnc(NC2CCN(S(C)(=O)=O)CC2)nc1N [RO4600703-000]
potency estimated from few doses [2, 16]: 77.3 nM | potency estimated from few doses [12, 16]: 549 nM | potency estimated from few doses [8, 16]: 501 nM
